Compound activity deposited in PubChem BioAssay by National Center for Advancing Translational Sciences (NCATS).
Compounds with a hit are over-represented: about 12% of the library has one in this group of screens.
JMJD2A Tudor inh: inhibitors of human JMJD2A Tudor domain; O75164; AlphaScreen JMJD2A-Tudor / H3K4me3 peptide binding; Potency, µM (titrated, usually from 114 µM), inactives show at the top dose activity change, negative = inhibition, hits mostly inhibitors; hit rate 4.4% among 390,000; note: % is set by controls: 0 for no effect and ±100 for the full control effect; nearly all actives have a fitted effect of over 50% in size
Sfp inh: Sfp phosphopantetheinyl transferase inhibition; hit rate 3.5% among 310,000; Biochemical Sfp PPTase activity, qHTS; AID 1490; Q9F4F7; Potency, µM, for inactives: largest response in the series, negative = inhibition, actives largely listed as inhibitors;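 note: the enzyme is Sfp with the accession as filed and its product quenches rhodamine fluorescence; 0% = enzyme reaction without inhibitor and -100% = no enzyme wells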
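Buffer: 50 mM Hepes-Na pH 7.6, 10 mM MgCl2, 0.01% Nonidet P-40, 0.01% BSA. Enzyme 15 nM, pre-exposed to compound 15 min; substrates then added and fluorescence change tracked over 30 min.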
G9a block: inhibitors of human histone lysine methyltransferase G9a | Q96KQ7 | G9a H3K9 monomethylation, AlphaScreen, 2 h | Potency, µM (series often up to 102 µM), without a hit: top-dose activity, negative = inhibition, most hits filed as inhibitors | hit rate 8.8% among 350,000; note: % is set by controls: 0 for no effect and ±100 for the full control effect; nearly all actives have a fitted effect of over 75% in size
Target sequence (Q96KQ7 913-1193 limits assumed): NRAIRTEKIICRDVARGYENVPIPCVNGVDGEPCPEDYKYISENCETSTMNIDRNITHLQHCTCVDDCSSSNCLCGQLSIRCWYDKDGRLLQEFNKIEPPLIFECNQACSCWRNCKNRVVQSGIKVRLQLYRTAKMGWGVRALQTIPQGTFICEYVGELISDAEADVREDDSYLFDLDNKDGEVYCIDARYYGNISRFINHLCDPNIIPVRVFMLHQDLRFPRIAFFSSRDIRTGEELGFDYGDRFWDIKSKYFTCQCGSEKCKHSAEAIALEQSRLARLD
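Chemiluminescent proximity detection of H3K9 monomethylation, read after 10 min bead incubation in the dark. Reaction: 20 nM G9a, 500 nM biotin-H3K9 peptide, 20 uM SAM cofactor, 2 h, room temperature, following 15 min enzyme-compound preincubation.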
BAZ2B block: BAZ2B (human) inhibition; Potency, µM (highest dose often 114 µM), inactives show at the top dose activity change, negative = inhibition, actives largely listed as inhibitors; AID 504333; AlphaScreen BAZ2B-H3K14Ac peptide displacement; Q9UIF8; hit rate 4.4% among 360,000; note: % is set by controls: 0 for no effect and ±100 for the full control effect; nearly all actives have a fitted effect of over 60% in size
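Compounds, titrated to a top concentration of 110 uM, were incubated 30 min at room temperature with preformed BAZ2B/acetyl-K14 H3 peptide complex (50 nM each). Proximity signal was measured by AlphaScreen after 20 min with beads.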
L3MBTL1 inh: L3MBTL1 (human) inhibition; Q9Y468; AlphaScreen L3MBTL1–H3K9me1 peptide binding; Potency, µM (top dose mostly 57.1 µM), for the others: top-dose activity, negative = inhibition, hits mostly inhibitors; hit rate 0.66% among 230,000; AID 485360; note: % is set by controls: 0 for no effect and ±100 for the full control effect; nearly all actives have a fitted effect of over 60% in size
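AlphaScreen proximity signal between nickel-chelate acceptor and streptavidin donor beads (final 10 ug/mL) reports binding of 50 nM L3MBTL1 to 75 nM biotin-H3 K9me1 peptide; complex incubated with compounds 30 min at room temperature; cefsulodin titration as control.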
HP1b chromo inh: HP1-beta chromodomain-methylated histone interaction inhibition. AlphaScreen HP1-beta / biotin-H3K9me3 peptide binding. hit rate 0.56% among 390,000. Potency, µM (doses to about 114 µM), inactives show at the highest dose activity change, negative = inhibition, usual class: inhibitors; note: nearly all actives have a fitted effect of over 70% in size
Target sequence (P83916 whole entry, looked up): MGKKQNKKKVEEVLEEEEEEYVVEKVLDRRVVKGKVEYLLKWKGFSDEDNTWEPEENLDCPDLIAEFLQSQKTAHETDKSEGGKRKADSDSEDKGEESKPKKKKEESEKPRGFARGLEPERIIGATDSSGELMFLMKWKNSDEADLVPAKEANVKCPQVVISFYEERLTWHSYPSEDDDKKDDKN
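AlphaScreen: HP1-beta (50 nM) preformed 30 min with biotin-H3(1-18)K9me3 peptide (50 nM) in PBS pH 7.4, 0.01% Tween-20. Compound added for 30 min at RT, then streptavidin donor/nickel chelate acceptor beads (10 ug/mL) for 30 min.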
* marks the source's active call; other numbers are inactive results; ? = inconclusive; / = no result shown; [ ] = another dose, or the depositor's remark. Calls come from the whole dose curve; as a rule, active = well fitted curve in the direction sought with a large enough effect; inconclusive = small, poorly fitted or top-dose-only effect, or another doubt; inactive = no such curve, though single readings can be large; an effect the other way counts as inactive or inconclusive. Potency is the fitted concentration of half-maximal effect.

SMILES	JMJD2A Tudor inh	Sfp inh	G9a block	BAZ2B block	L3MBTL1 inh	HP1b chromo inh
CN(CCCNC(=O)c1ccc(N2CCCC2=O)cc1)c1ccccc1	?	-25%	10µM*	-34%	1%[11.4 µM]	11%
Cc1[nH]c2ccccc2c1-c1nc(N)sc1C	-23%	-1%	71µM*	?	/	7%
CC(=O)C1=C(O)C(=O)N(c2ccc(C(=O)O)cc2)C1c1ccccc1 (stereo not given)	32µM*	-4%	45µM*	?	/	9%
Cc1ccc(Cn2c(SCc3ccc(C(=O)NC4CCCCC4)cc3)nc3ccncc32)cc1	-19%	/	?	-8%	/	16%
CCOC(=O)c1c(CSc2ccccc2)n(C)c2cc(Br)c(OC)c(O)c12	-8%	13%	21%	-21%	-7%	25%
COc1cc2c(cc1OC)C(c1cc(OC)c(O)c(OC)c1)CC(=O)N2 (stereo not given)	5%	/	-3%[59 µM]	2%	/	32%
O=C(Cc1cccs1)NNC(=S)NC(=O)c1ccccc1	50µM*	-26%	?	10%	10%	19%
Cc1c(F)cccc1NC(=O)C1CCCN1S(=O)(=O)c1ccc(F)cc1 (stereo not given)	-6%	/	2%[59 µM]	-22%	/	39%
CC1=CC2(O)OCCN(CCO)C2=CC1=O (stereo not given)	-28%	56µM*	?	?	?	0%
CN1CCN(c2nnc(-c3ccc(Cl)cc3)c3ccccc23)CC1	-12%	-4%	4%[2.33 µM]	8%	/	15%
COc1ccc(C#Cc2c[nH]c(=O)c3cncnc23)cc1OC	-20%	/	/	/	/	21%
Cc1cc(/C=N/n2cnnc2)c(C)n1-c1ccccc1	-6%	4%	6%[59 µM]	-13%	/	0%
Cc1ccc(CC(=O)NCc2ccc3c(c2)OCO3)cc1	-15%	12%	-2%[59 µM]	4%	/	11%
CCC(C)n1c(-c2cccc(S(=O)(=O)N(CC)CC)c2)n[nH]c1=S (stereo not given)	10µM*	-7%	8.9µM*	2%	/	15%
COc1ccc(CN2CCN(Cc3ccco3)CC2)cc1	4µM*	?	?	20µM*	/	20µM*
CCC(=O)NNC(=S)NC(=O)c1ccc(C)cc1	?	56µM*	11%[0.501 µM]	14%	22%	24%
O=C(O)C(=O)Nc1nc(-c2ccc3c(c2)OCCO3)cs1	-22%	-28%	32µM*	?	/	13%[57 µM]
CCNc1ncc2nc(-c3cccc(C#N)c3)c(=O)n(CCC#N)c2n1	/	4%	3%[0.501 µM]	/	/	/
Cc1c(C(=O)Nc2cc(F)ccc2F)sc2nc(-c3ccc(F)cc3)cn12	-17%	/	27%[59 µM]	8%	/	22%[57 µM]
CSc1ccccc1C(=O)Nc1cc([N+](=O)[O-])ccc1C	-3%	-13%	10µM*	-16%	-8%	15%
CCOC(=O)c1c(NC(=O)CSc2nc3ccccc3[nH]2)sc2c1CC(C)(C)NC2(C)C	-33%	/	40µM*	-6%	-7%	-3%
CCn1c2ccccc2c2n[nH]c(=S)nc21	-19%	50µM*	7.9µM*	-24%	/	8%
CCOC(=O)C1=C(C)N=c2s/c(=C/c3cccc([N+](=O)[O-])c3O)c(=O)n2C1c1ccccc1 (stereo not given)	28µM*	50µM*	2µM*	7.1µM*	/	14µM*
O=C(COC(=O)c1ccc2c(c1)OCO2)Nc1ccccc1OC(F)F	2%	/	/	/	-2%	32%
O=C(O)c1ccccc1Nc1cc(Cl)c2nonc2c1[N+](=O)[O-]	-21%	?	45µM*	-33%	/	32%
SMILES	JMJD2A Tudor inh	Sfp inh	G9a block	BAZ2B block	L3MBTL1 inh	HP1b chromo inh
O=C(Nc1ccc([N+](=O)[O-])cc1)Nc1nc(-c2ccc(Cl)s2)cs1	-30%	?	16µM*	21%	21%	1%
CCCCN(CC)C(=O)c1cc2c(=O)n3cccc(C)c3nc2n1C	-4%	/	7%[59 µM]	0%	/	34%
CC1CCN(S(=O)(=O)c2ccc(C(=O)Nc3nnc(C4=COCCO4)o3)cc2)CC1	-7%	-6%	?	?	/	48%
COc1ccc(Cl)cc1NC(=O)Cn1ccn(Cc2ccc(C)cc2)c(=O)c1=O	-29%	/	?	-13%	/	25%
CN(c1ccccc1)S(=O)(=O)c1ccc(Cl)c(C(=O)Nc2nn[nH]n2)c1	-18%	-12%	28µM*	?	-1%	25%
COc1ccc(NC(=O)COC(=O)/C=C/C(=O)OCC(=O)Nc2ccc(OC)c(Cl)c2)cc1Cl	-19%	79µM*	?	-13%	0%	7%
CCc1nnc(NS(=O)(=O)c2ccc(N=Cc3c(C)[nH]n(-c4ccc(Cl)cc4)c3=O)cc2)s1	-21%	11%	-8%[59 µM]	?	-9%	-1%
Cc1c(Cl)cccc1NC(=S)C(=C([O-])c1ccc(Cl)s1)[n+]1ccccc1	50µM*	/	/	/	/	?
CCC(=O)N1CCc2cc(S(=O)(=O)NCCC(=O)Nc3ccc(CC)cc3)ccc21	-12%	/	-33%[59 µM]	/	/	29%
COc1ccc(OC)c(NC(=O)CSc2nnc(-c3ccco3)n2-c2ccc(C(=O)O)cc2)c1	-1%	56µM*	?	?	-8%	25%
O=S(=O)(c1ccccc1)N1CCN(c2nc(-c3ccc(F)cc3)nc3cc(Cl)ccc23)CC1	-11%	/	/	/	/	65%
CC1CCCN(c2nc3ccccc3nc2C(C#N)S(=O)(=O)c2cccs2)C1 (stereo not given)	?	-6%	?	?	/	4%
CCn1c(=O)c2sccc2n(Cc2ccc(C)cc2)c1=O	-5%	23%	-8%	-4%	-1%	14%
O=C(O)c1ccc(OCCn2ccnc2)cc1	?	15%	?	79µM*	7%	17%
Cc1cnc(C(=O)OCC(=O)Nc2c(Cl)cc(Cl)cc2Cl)cn1	-17%	/	1%[59 µM]	12%	2%	17%
Clc1ccccc1-c1cc(NCc2cccnc2)ncn1	/	11%	/	/	/	/
